Hit rate of the full screen: of about 52,000 compounds, about 4,300 (8.3%) were called active. Cut-off read from the data, not from the text of the source: active = survival mostly below about 52% (no sharp cut-off); inactive = mostly above about 56%. Shown is part of a subset that was picked to be rich in actives.
These compounds were tested on DeltatarO mutant (assay: growth inhibition of S. aureus wild type versus tarO mutant, primary screen, teichoic acid synthesis inhibitors, RN4220, OD600 (AID 463173)). Details: OD600, 18 h, stronger effect = lower value, screened at 18.75 µg/mL (by protocol).

Compound	survival
COc1cccc(C(=O)N(Cc2ccc(C)o2)C2CCS(=O)(=O)C2)c1 (stereo not drawn)	96% (inactive)
Nc1ccc(CN2C(=O)c3ccccc3C2=O)cc1	91% (inactive)
COc1cc(-c2nc3sccn3c2Nc2c(C)cccc2C)ccc1O	125% (inactive)
C=CCc1ccccc1OCC(O)CN1CCN(c2ccccc2)CC1 (stereo not drawn)	83% (inactive)
Cc1cccc(CSc2ccc(-c3cccs3)nn2)c1	79% (inactive)
CCn1c(=O)cc(SCC(=O)Nc2cc(Cl)ccc2OC)c2ccccc21	67% (inactive)
CCc1cc(C(=O)Nc2cnn(Cc3ccc(F)cc3)c2)no1	50% (inactive)
COCCCNC(=O)c1nn(-c2ccc(C)cc2)nc1CO	82% (inactive)
Cc1ccc(S(=O)(=O)c2[nH]c(-c3ccccc3)nc2SCC(=O)O)cc1	78% (inactive)
O=C1CC(c2nnc(Cc3ccc(F)cc3)o2)CN1c1ccccc1 (stereo not drawn)	134% (inactive)
CCOc1ccc(NC(=O)c2ccc3c(SCC(=O)O)c4c(nc3c2)CCC4)cc1	90% (inactive)
COc1ccc(-c2cc(C(F)(F)F)n3nc(C(=O)O)c(Cl)c3n2)cc1OC	70% (inactive)
CN(C)c1ccc(-c2noc(C3CC(=O)N(c4ccc5c(c4)OCCO5)C3)n2)cc1 (stereo not drawn)	92% (inactive)
Cc1ccc(Cn2cccc2C2=NC(C)(C)CO2)cc1	45% (active)
COc1ccccc1N1CCN(C(=O)c2cc(-c3ccccc3O)on2)CC1	61% (inactive)
Cc1ccccc1NC(=O)C(C)Sc1nnc(-c2ccccc2C)o1 (stereo not drawn)	74% (inactive)
O=C(CSc1nc2ncccc2[nH]1)Nc1cc(F)ccc1F	86% (inactive)
CNc1nc(OCC#N)nc(N2CCCCC2)n1	110% (inactive)
CC(=O)Nc1c(C)nn(-c2ccccc2)c1N1CCC(C(=O)NCc2cccc(F)c2)CC1	6% (active)
Cc1ccccc1COC(=O)c1nn(-c2ccccc2)nc1N	-1% (active)
CCOc1cccc(-c2nc3ccccc3c(=O)o2)c1	35% (active)
Cc1c(C(=O)Nc2ccncc2)oc2ccccc12	98% (inactive)
COc1ccc(-c2nc3c(C#N)c[nH]n3c2NC2CCCC2)c(OC)c1	65% (inactive)
CCOc1ccc(-c2nnc(SCC(=O)NC3CCCC3)nc2-c2ccc(OCC)c(OC)c2)cc1OC	71% (inactive)
COc1ccc(CC(C(=O)O)c2ccccc2)cc1 (stereo not drawn)	65% (inactive)

Compound	survival
COc1cc2ccccc2cc1C(=O)Nc1cc(-c2nc3ccccc3o2)ccc1C	111% (inactive)
Cc1ccc(-c2nc3nc(C)cc(N4CCN(c5cc(Cl)ccc5C)CC4)n3n2)cc1	86% (inactive)
COc1cccc(NC(=O)c2sc3nc(C)c(C(=O)Nc4ccc(C)cc4C)c(-c4cccs4)c3c2N)c1	122% (inactive)
CC(C)C1N=C2c3ccccc3N=C(SCC(=O)NCc3ccc(F)cc3)N2C1=O (stereo not drawn)	73% (inactive)
COC(=O)c1cc(S(=O)(=O)N2CCN(c3ccc(OC)cc3)CC2)c[nH]1	73% (inactive)
COc1cc(C(=O)Nc2ccc(OCc3cc(=O)n4ccc(C)cc4n3)cc2)cc(OC)c1OC	8% (active)
O=C(NC1CCS(=O)(=O)C1)Sc1ccccc1 (stereo not drawn)	96% (inactive)
COc1ccccc1CN1C(=O)CN(C2CCCCCC2)C(=O)C1c1ccc(C)cc1 (stereo not drawn)	88% (inactive)
Cc1ccc(N2CCN(S(=O)(=O)c3nnc(NC(=O)c4cccc(F)c4)s3)CC2)cc1	57% (inactive)
CCS(=O)(=O)N1N=C(c2ccc(C)cc2)CC1c1cc2ccc(OC)cc2nc1Cl (stereo not drawn)	44% (active)
Cc1cc(=O)n(Cc2c(F)cccc2Cl)c2c1c(C)nn2C	81% (inactive)
CCOc1ccc(CNC(=O)Cn2c(=O)c3cccn3c3cccnc32)cc1	70% (inactive)
O=C(Cn1ccc2cc(S(=O)(=O)N3CCCCCC3)ccc21)NCc1ccccc1Cl	77% (inactive)
CCc1ccccc1NC(=O)c1nc(-c2ccncc2)no1	46% (inactive)
O=C(Nc1ccc(Br)c2cccnc12)c1cccc2ccccc12	29% (active)
CCc1sc(Nc2cccc(Cl)c2C)nc1-c1cc2cccc(OC)c2oc1=O	67% (inactive)
Cc1ccc(CNC(=O)C2CCCN(c3nn4cc(-c5ccc(C)cc5)nc4s3)C2)cc1 (stereo not drawn)	93% (inactive)
COc1ccc(CC(=O)NCCc2csc(-c3ccc(C(F)(F)F)cc3)n2)cc1	-5% (active)
COc1ccccc1N1CCN(C(=O)c2cc3c(=O)n(C)c4ccccc4c3s2)CC1	73% (inactive)
CCn1c(C(=O)N2CCC(C(=O)NCCc3ccc(C)cc3)CC2)cc2sccc21	58% (inactive)
Cc1ccccc1OCC(=O)Nc1ccc(S(=O)(=O)N(Cc2ccccc2)c2ccccc2)cc1	66% (inactive)
COc1ccc(CCNC(=S)N(Cc2ccco2)Cc2cc3cc(OC)c(OC)cc3[nH]c2=O)cc1OC	73% (inactive)
O=C1C2=C(Nc3ccccc3SC2c2ccc(C(F)(F)F)cc2)c2ccccc21 (stereo not drawn)	16% (active)
CC(NCc1ccc(F)cc1)C(=O)NC1CCCCC1 (stereo not drawn)	79% (inactive)
O=C(Cn1cc(S(=O)(=O)Cc2ccccc2Cl)c2ccccc21)Nc1cccc(C(F)(F)F)c1	75% (inactive)

Compound	survival
CN(Cc1ccc(F)cc1)S(=O)(=O)c1nnc(NC(=O)c2ccc(F)cc2)s1	81% (inactive)
Fc1ccc(C(NCCc2ccc(Cl)cc2)c2nnc(-c3ccccc3Cl)o2)cc1 (stereo not drawn)	26% (active)
Cc1ccc(C(=O)N/C(=C/c2ccccc2)C(=O)NCc2ccco2)cc1	95% (inactive)
CCOC(=O)c1cc2c(=O)n3ccccc3nc2n(CC(C)C)c1=NC(=O)C(C)(C)Oc1ccc(Cl)cc1	31% (active)
CC(=O)c1ccc(N2CCN(S(=O)(=O)c3ccc(-c4cc(C(F)(F)F)on4)s3)CC2)cc1	96% (inactive)
Cc1c(C(=O)NCc2cccc(F)c2)oc2c1-c1[nH]ncc1CC2	71% (inactive)
CCCCNc1nc2ccccc2c2nc(-c3ccccc3)nn12	-1% (active)
COc1ccc(CCNC(=O)Cn2cc(C(=O)c3ccccc3)c(=O)c3ccc(C)nc32)cc1OC	124% (inactive)
CCOc1ccc2c(c1)[C@@H]1C=CC[C@@H]1[C@H](c1ccccc1Cl)N2	-10% (active)
CCCSc1ncc(Cl)c(C(=O)N(Cc2ccccc2)c2ccc(OC)cc2)n1	45% (active)
Cc1ccc(Cl)cc1N1CCN(C(=O)CCC(=O)Nc2ccc3nc(N4CCC(C)CC4)cc(C)c3c2)CC1	52% (inactive)
Cc1ccn2c(c1)nc(=O)c1cc(S(=O)(=O)N3CCC(C)CC3)c(Cl)cc12	87% (inactive)
C=CCc1cccc2cc(C(=O)Nc3cccc(Cl)c3)c(=O)oc12	79% (inactive)
Cc1c(Cl)cccc1NC(=O)C(=O)NCCc1csc2nc(-c3ccccc3F)nn12	6% (active)
N#CC1=C(N)N(c2ccc(Cl)cc2)C2=C(C(=O)CCC2)C1c1cc(CN2CCOCC2)cs1 (stereo not drawn)	59% (inactive)
CCOc1ccc(C(=O)Nc2nnc(S(=O)(=O)Nc3ccccc3)s2)cc1	34% (active)
CCC(Oc1ccccc1)C(=O)Nc1nccs1 (stereo not drawn)	79% (inactive)
O=S(=O)(Nc1cccc(-c2ccc(N3CCCCC3)nn2)c1)c1cccc(F)c1	91% (inactive)
COc1cccc2c1cc1c(=O)n(CC(=O)N3CCN(c4ccc(F)cc4)CC3)nc(C)n12	87% (inactive)
CC(C)(C)c1cc(CN2CCOCC2)c(C(=O)O)o1	92% (inactive)
Cc1ccc2c(c1)C(c1ccccc1)N(C(=O)COc1ccc(Cl)cc1Cl)CC(=O)N2 (stereo not drawn)	49% (active)
COc1cc(OC)cc(-c2nc(-c3ccc4c(c3)[nH]c(=O)n4C)no2)c1	94% (inactive)
Cc1ccc(CNC(=O)c2c3c(nc4ccccc24)C(=O)N(C2CCCCC2)C3)cc1	91% (inactive)
Cc1ccc(CNC(=O)C(=O)NCC(c2ccc3c(c2)OCO3)N2CCOCC2)cc1 (stereo not drawn)	64% (inactive)
COc1ccc(-c2cn3cccnc3n2)cc1NC(=O)c1cc(C)cc(C)c1	61% (inactive)

Compound	survival
COc1cc(OC)c(NC(=O)c2c3c(nc4ccccc24)C(=O)N(C2CCCCC2)C3)cc1Cl	60% (inactive)
CSc1ccccc1-c1nnc(NC(=O)c2ccc3c(c2)OCCO3)o1	119% (inactive)
Cc1ccc(C)c(N2CCN(S(=O)(=O)c3ccc4[nH]c5c(c4c3)CCCC5)CC2)c1	-2% (active)
CC(=O)Nc1ccc(NC(=O)CCc2c(C)nc3c(c(C)nn3-c3ccc(C)cc3)c2C)cc1	114% (inactive)
COc1cccc(/C=N/NC(=O)c2cccc(C)c2)c1O	2% (active)
O=C(CCCc1nc(-c2ccc(Cl)cc2)no1)NCc1ccco1	54% (inactive)
CCNC(=O)Nc1ccc2nc(C)n(Cc3cccc(Cl)c3)c(=O)c2c1	104% (inactive)
O=S(=O)(NC1CCCCC1)c1cc(Cl)ccc1Cl	96% (inactive)
O=C(CCc1nc(-c2ccccc2F)no1)Nc1cccc(C(F)(F)F)c1	81% (inactive)
CCOCCCn1c(SCC(=O)OCC)nc2c(sc3ccccc32)c1=O	124% (inactive)
COc1ccc(S(=O)(=O)Nc2ccc3oc4c(c3c2)C(=O)CC(C)(C)C4)cc1	159% (inactive)
CN(C)c1ccc(CNC(=O)C2CCN(S(=O)(=O)c3ccc4c(ccn4C)c3)CC2)cc1	95% (inactive)
COc1ccccc1-c1noc(-c2ccc(NCc3cccnc3)c([N+](=O)[O-])c2)n1	47% (inactive)
CCOc1ccccc1NC(=O)C1CCCN(c2ncnc3onc(-c4ccc(F)cc4)c23)C1 (stereo not drawn)	85% (inactive)
COc1ccc(-c2cn3c(n2)sc2cc(C(=O)NC4CCCCC4)ccc23)cc1	79% (inactive)
CCOC(=O)c1cc(-c2ccccc2)n(-c2cccc(C(=O)Nc3cc(OC)cc(OC)c3)c2)c1C	81% (inactive)
Cc1nn(-c2ccc(N3CCOCC3)nn2)c(C)c1CCC(=O)NCc1ccc(Cl)cc1	107% (inactive)
COc1ccccc1C(=O)Nc1ccc(-c2nc3ccccc3s2)c(C)c1	83% (inactive)
COc1ccc(-c2nc3sc(CCNS(=O)(=O)c4ccccc4)c(C)n3n2)cc1	64% (inactive)
Fc1ccc(Br)cc1C1C=C(c2ccc(Br)cc2)Nc2nnnn21 (stereo not drawn)	91% (inactive)
COC(=O)C1CCN(S(=O)(=O)c2cc3c4c(c2)CC(=O)N4CCC3)CC1	37% (active)
CCS(=O)(=O)c1oc(-c2ccc(F)cc2)nc1S(=O)(=O)c1ccc(Br)cc1	-5% (active)
Cc1cc(C)c2c(-n3cccc3)c(C(=O)NCCCN3CCCCC3C)sc2n1 (stereo not drawn)	93% (inactive)

Source: PubChem BioAssay AID463173 (ICCB-Longwood Screening Facility, Harvard Medical School, 2010)
